In the assay the target is Peroxisome proliferator-activated receptor gamma (Homo sapiens) (UniProt P37231). In words: PPARg partial agonist activation, primary screen, cell-based, luciferase reporter, luminescence (AID 504452).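 Further: Cos-1 cells carrying PPARgamma and a response element luciferase reporter.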 Conditions: at 5 µM, stronger effect = higher value; activation (% of full agonist control): measured here: relative to full agonist control. Background: A reporter such as luciferase makes a cellular process visible.
Sequence of Peroxisome proliferator-activated receptor gamma (Homo sapiens) (P37231 whole entry, looked up): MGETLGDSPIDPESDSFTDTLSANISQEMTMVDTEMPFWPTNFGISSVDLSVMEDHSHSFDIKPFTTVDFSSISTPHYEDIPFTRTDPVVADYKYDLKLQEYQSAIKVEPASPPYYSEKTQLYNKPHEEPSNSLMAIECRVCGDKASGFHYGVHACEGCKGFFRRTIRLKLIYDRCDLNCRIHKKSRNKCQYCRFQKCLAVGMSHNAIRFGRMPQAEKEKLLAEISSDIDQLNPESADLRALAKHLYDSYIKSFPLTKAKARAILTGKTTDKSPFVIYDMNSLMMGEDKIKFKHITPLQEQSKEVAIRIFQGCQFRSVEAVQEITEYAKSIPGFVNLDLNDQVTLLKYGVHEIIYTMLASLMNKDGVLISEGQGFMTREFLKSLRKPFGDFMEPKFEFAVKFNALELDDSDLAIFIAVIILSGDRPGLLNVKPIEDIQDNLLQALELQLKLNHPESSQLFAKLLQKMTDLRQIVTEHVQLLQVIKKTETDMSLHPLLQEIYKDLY

Activity calls are given as the source filed them. No stated cut-off is given here; in the data, active means activation above about 85%; inactive means the rest.

Consider `O=C(Cn1c(=O)c(=O)n(Cc2ccccc2)c2ccc(Cl)cc21)NCC1CCCO1` (centres undefined), for which the activation (% of full agonist control) worked out at 31.1% and the activation (% of partial agonist control) is 68.9% (inactive).
With `CCOc1ccc2nc(N3C(=O)C(O)=C(C(=O)c4ccco4)C3c3ccco3)sc2c1` (centres undefined), the activation (% of full agonist control) was 38.5% and the activation (% of partial agonist control) is 85.2% (active).
For `COc1ccc(-c2nn(-c3ccccc3)cc2/C=C2/SC(=S)N(CCC(=O)O)C2=O)c(C)c1`, in that order: 44.4% and 98.3% (active).
For `Cc1ccc2[nH]c(=O)c(CN(Cc3cccs3)Cc3nnnn3CC3CCCO3)cc2c1` (centres undefined), in that order: 44.1% and 97.6% (active).
For the compound `Cc1ccc(/C(O)=C2/C(=O)C(=O)N(c3ccccn3)C2c2cccc([N+](=O)[O-])c2)cc1` (centres undefined), the activation (% of full agonist control) amounted to 34.1% and the activation (% of partial agonist control) is 75.6% (inactive).
For `O=C(CSc1nc(=O)n(CCN2CCOCC2)c2c1CCCC2)Nc1cccc([N+](=O)[O-])c1`, in that order: 47.7% and 106% (active).
For `O=C(Nc1ccccc1F)C(=O)c1cn(CC(=O)N2CCCCC2)c2ccccc12`, in that order: 34.4% and 76.1% (inactive).
Taken in the same sequence, the figures for `CN(CCNC(=O)C1CCCN(c2ncnc3c2nc2n3CCCCC2)C1)Cc1ccccc1` (centres undefined) were 49% and 109% (active).
Turning to `O=C(C1CC(=O)N(c2ccc3c(c2)OCCO3)C1)N1CCN(c2ccccc2O)CC1` (centres undefined), the activation (% of full agonist control) worked out at 31.6% and the activation (% of partial agonist control) is 69.9% (inactive).
Take `O=C(NCC(c1ccco1)N1CCc2ccccc2C1)c1cccc(F)c1` (centres undefined): the activation (% of full agonist control) turned out to be 33.4% and the activation (% of partial agonist control) was 74% (inactive).
For `COc1cc(C2/C(=C(/O)c3ccc(F)cc3)C(=O)C(=O)N2CCCC(=O)O)ccc1O` (centres undefined), in that order: 37% and 82% (inactive).
For the compound `CSCc1c(C(=O)Nc2ccc(N3CCOCC3)cc2)oc2ccccc12`, the activation (% of full agonist control) stood at 33.5% and the activation (% of partial agonist control) was 74.2% (inactive).

(Values after PubChem BioAssay AID504452 (The Scripps Research Institute Molecular Screening Center, 2011).)
